Results published in the supplement of paper PMC10849652.
Of roughly 8,800 targets only a part is listed; those with a hit were picked by preference. About 0.5% of all pairs of compound and target were hits. Unmarked numbers belong to inactive results.

Columns and labels:
Assay in all cases: log2 fold change, soluble protein after heating vs DMSO (PISA); higher = thermal stabilisation; K562 lysate, 10 uM; active = over 0.2 and 3.5 SD of the protein, either way, in both replicates (recomputed)
vemurafenib = compound: CCCS(=O)(=O)Nc1ccc(F)c(C(=O)c2c[nH]c3ncc(-c4ccc(Cl)cc4)cc23)c1F [vemurafenib]
How it was run: (§1)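 The values are log-two fold changes in thermal stability compared with solvent controls and come from duplicates. They were obtained by TMTpro 16plex LC-MS/MS, with channel sums equalised, on the supernatant after 21,000xg for 90 min. That supernatant came from crude K562 extract at 1 mg/mL protein treated with 10 μM compound for 30 min, heated for 3 min across 48°C-58°C, pooled and brought to 0.5% NP-40 at 4°C.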

[1] = compound: CCCS(=O)(=O)Nc1ccc(F)c(C(=O)c2c[nH]c3ncc(Cl)cc23)c1F
How it was run: as §1

barasertib = compound: CCN(CCCOc1ccc2c(Nc3cc(CC(=O)Nc4cccc(F)c4)[nH]n3)ncnc2c1)CCOP(=O)(O)O [barasertib]
How it was run: as §1

[2] = compound: CC[C@@H]1C(=O)N(C)c2cnc(Nc3ccc(C(=O)NC4CCN(C)CC4)cc3OC)nc2N1C1CCCC1
How it was run: as §1

volasertib = compound: CC[C@@H]1C(=O)N(C)c2cnc(Nc3ccc(C(=O)N[C@H]4CC[C@H](N5CCN(CC6CC6)CC5)CC4)cc3OC)nc2N1C(C)C [volasertib]
How it was run: as §1

[3] = compound: CCn1c(C(=O)N(C2CC2)C2CC2)cc2c3c(ncn3C)c(Nc3cc(C)n(C)n3)nc21
How it was run: as §1

[4] = compound: CCn1cc(-c2ccnc3[nH]c(-c4cccc(CN(C)C)c4)cc23)c(-c2ccc(NC(=O)N(C)C)cc2)n1
How it was run: as §1

[5] = compound: CN1CCC(CNc2ccc3ncc(-c4cccc(OC(F)(F)F)c4)n3n2)CC1
How it was run: as §1

saracatinib = compound: CN1CCN(CCOc2cc(OC3CCOCC3)c3c(Nc4c(Cl)ccc5c4OCO5)ncnc3c2)CC1 [saracatinib]
How it was run: as §1

sotrastaurin = compound: CN1CCN(c2nc(C3=C(c4c[nH]c5ccccc45)C(=O)NC3=O)c3ccccc3n2)CC1 [sotrastaurin]
How it was run: as §1

alvocidib = compound: CN1CC[C@H](c2c(O)cc(O)c3c(=O)cc(-c4ccccc4Cl)oc23)[C@H](O)C1 [alvocidib]
How it was run: as §1

Tubastatin A = compound: CN1CCc2c(c3ccccc3n2Cc2ccc(C(=O)NO)cc2)C1 [Tubastatin A]
How it was run: as §1

[6] = compound: CNC(=O)C1=CC=CC=C1NC2=NC(=NC=C2Cl)NC3=C(C=C(C=C3)N4CCOCC4)OC
How it was run: as §1

defactinib = compound: CNC(=O)c1ccc(Nc2ncc(C(F)(F)F)c(NCc3nccnc3N(C)S(C)(=O)=O)n2)cc1 [defactinib]
How it was run: as §1

[7] = compound: CNc1nc(-c2ccc3c(N)n[nH]c3c2)cc(N2C[C@@H](C(=O)NC3CCCCC3)CC[C@H]2C)n1
How it was run: as §1

encorafenib = compound: COC(=O)N[C@@H](C)CNc1nccc(-c2cn(C(C)C)nc2-c2cc(Cl)cc(NS(C)(=O)=O)c2F)n1 [encorafenib]
How it was run: as §1

[8] = compound: COC(=O)[C@H](CCSC)NC(=O)C1=C(C=C(C=C1)NC[C@H](CS)N)C2=CC=CC=C2
How it was run: as §1

alisertib = compound: COc1cc(Nc2ncc3c(n2)-c2ccc(Cl)cc2C(c2c(F)cccc2OC)=NC3)ccc1C(=O)O [alisertib]
How it was run: as §1

[9] = compound: COc1cc2nc(-c3cc(F)ccc3O)nc(N[C@@H]3CNC[C@H]3C(C)(C)O)c2cc1OC
How it was run: as §1

gefitinib = compound: COc1cc2ncnc(Nc3ccc(F)c(Cl)c3)c2cc1OCCCN1CCOCC1 [gefitinib]
How it was run: as §1

Sequence of UniProt Q99871 (Q99871 whole entry, looked up): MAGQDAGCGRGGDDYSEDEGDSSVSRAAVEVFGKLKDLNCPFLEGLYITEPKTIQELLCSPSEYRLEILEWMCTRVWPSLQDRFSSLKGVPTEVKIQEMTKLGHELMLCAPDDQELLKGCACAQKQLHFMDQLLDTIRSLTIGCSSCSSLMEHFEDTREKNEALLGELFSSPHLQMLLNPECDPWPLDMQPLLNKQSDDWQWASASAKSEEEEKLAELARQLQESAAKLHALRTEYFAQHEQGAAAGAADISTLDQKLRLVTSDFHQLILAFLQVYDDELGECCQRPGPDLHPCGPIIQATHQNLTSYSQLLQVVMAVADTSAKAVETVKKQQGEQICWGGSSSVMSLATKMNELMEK
Sequence of UniProt O15379 (O15379 whole entry, looked up): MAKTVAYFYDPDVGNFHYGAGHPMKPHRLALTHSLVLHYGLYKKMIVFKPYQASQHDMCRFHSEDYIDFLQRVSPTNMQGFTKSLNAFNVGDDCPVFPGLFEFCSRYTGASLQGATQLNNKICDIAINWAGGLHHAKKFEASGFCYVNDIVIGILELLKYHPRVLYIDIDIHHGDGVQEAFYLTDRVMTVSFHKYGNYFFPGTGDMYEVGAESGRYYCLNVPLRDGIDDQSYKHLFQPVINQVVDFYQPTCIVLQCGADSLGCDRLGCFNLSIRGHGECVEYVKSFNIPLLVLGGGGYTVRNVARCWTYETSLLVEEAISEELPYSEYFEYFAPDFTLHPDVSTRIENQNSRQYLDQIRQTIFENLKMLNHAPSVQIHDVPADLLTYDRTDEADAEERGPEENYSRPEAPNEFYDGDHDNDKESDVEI
Sequence of UniProt Q9H0C8 (Q9H0C8 whole entry, looked up): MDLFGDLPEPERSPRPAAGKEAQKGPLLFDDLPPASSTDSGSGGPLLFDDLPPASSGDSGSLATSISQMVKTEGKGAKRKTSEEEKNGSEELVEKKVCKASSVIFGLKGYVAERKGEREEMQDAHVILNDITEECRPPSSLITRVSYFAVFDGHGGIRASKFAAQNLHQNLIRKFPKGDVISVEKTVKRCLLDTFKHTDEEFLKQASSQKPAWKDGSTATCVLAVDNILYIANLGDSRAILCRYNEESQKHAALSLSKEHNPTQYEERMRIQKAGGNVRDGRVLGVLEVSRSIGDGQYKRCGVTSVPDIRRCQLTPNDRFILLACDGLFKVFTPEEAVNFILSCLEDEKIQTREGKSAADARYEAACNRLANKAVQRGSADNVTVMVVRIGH
Sequence of UniProt O75367 (O75367 whole entry, looked up): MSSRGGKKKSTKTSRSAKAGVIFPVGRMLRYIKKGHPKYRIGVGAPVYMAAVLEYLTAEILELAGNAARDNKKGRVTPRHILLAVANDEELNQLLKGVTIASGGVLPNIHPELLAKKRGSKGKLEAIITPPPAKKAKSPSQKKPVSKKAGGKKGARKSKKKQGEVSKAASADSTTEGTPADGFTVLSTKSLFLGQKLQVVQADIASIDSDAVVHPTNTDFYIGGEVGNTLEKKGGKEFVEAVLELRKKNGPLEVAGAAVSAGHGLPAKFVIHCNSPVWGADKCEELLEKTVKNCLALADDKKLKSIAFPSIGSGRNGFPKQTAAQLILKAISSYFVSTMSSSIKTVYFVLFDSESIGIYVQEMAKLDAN
Sequence of UniProt P14866 (P14866 whole entry, looked up): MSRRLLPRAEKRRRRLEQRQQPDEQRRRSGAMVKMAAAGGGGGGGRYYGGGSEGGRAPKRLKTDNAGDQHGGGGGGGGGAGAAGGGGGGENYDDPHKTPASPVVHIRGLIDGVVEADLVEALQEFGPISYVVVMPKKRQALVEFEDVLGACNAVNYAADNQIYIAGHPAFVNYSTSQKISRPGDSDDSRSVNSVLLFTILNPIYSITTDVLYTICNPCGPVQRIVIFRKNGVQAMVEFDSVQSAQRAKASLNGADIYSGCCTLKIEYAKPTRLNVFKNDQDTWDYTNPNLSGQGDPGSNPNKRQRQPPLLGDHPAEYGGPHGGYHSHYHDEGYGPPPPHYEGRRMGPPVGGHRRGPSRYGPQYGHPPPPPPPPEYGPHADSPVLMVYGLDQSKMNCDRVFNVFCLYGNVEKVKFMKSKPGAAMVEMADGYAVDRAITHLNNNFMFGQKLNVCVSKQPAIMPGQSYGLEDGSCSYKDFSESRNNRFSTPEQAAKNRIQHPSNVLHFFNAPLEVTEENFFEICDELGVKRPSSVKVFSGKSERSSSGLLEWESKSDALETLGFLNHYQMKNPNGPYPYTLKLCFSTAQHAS
Sequence of UniProt Q9P2X3 (Q9P2X3 whole entry, looked up): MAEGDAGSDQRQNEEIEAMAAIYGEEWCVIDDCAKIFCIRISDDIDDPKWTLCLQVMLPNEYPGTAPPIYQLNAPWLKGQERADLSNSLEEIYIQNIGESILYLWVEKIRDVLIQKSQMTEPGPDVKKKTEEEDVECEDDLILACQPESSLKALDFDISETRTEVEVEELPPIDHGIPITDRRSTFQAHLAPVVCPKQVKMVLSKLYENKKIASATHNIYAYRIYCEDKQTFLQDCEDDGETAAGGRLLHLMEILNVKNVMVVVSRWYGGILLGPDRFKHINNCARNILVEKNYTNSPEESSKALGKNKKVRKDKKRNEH
Sequence of UniProt Q9H4A5 (Q9H4A5 whole entry, looked up): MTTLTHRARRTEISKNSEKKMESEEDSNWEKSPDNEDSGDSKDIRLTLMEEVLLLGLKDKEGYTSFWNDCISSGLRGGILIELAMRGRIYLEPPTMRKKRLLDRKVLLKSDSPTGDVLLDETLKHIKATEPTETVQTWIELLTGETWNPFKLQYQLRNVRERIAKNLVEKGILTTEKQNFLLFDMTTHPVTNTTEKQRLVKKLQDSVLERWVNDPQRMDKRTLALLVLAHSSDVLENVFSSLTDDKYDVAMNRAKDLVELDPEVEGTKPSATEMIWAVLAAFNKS
Sequence of UniProt Q969S8 (Q969S8 whole entry, looked up): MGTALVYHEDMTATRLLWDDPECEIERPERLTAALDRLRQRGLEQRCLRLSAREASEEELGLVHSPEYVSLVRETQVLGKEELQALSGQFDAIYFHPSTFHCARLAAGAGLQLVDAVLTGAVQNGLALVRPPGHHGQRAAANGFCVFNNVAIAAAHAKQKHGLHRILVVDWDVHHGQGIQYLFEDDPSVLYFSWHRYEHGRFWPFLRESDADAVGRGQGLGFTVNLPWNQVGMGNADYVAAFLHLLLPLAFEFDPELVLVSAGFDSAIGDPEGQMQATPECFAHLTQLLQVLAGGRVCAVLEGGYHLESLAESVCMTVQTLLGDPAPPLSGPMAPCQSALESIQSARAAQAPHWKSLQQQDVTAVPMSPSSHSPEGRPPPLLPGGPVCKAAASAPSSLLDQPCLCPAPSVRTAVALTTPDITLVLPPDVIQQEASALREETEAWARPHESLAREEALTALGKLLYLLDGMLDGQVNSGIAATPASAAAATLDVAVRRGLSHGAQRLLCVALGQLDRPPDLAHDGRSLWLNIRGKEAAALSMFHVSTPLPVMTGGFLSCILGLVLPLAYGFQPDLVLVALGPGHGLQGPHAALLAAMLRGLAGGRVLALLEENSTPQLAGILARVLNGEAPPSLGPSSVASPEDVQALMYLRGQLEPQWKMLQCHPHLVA
Sequence of UniProt Q9Y223 (Q9Y223 whole entry, looked up): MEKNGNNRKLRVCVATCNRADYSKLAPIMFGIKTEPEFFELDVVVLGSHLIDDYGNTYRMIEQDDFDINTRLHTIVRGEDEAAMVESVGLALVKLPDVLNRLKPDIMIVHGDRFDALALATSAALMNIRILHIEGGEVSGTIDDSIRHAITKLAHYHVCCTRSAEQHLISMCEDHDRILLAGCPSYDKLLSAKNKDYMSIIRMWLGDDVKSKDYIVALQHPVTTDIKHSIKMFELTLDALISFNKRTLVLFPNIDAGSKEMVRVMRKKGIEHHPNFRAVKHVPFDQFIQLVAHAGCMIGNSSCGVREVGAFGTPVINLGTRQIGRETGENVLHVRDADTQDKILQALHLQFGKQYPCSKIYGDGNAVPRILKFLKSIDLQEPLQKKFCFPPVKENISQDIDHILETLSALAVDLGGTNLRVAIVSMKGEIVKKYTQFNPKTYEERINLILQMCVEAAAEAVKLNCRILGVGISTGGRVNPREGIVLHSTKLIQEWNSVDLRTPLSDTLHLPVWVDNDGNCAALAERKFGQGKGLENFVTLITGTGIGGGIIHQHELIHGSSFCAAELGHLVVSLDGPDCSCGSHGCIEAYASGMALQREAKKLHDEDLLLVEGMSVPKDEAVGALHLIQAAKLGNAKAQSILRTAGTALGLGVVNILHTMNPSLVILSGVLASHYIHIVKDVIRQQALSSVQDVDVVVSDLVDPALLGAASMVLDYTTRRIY
Sequence of UniProt Q9BXW7 (Q9BXW7 whole entry, looked up): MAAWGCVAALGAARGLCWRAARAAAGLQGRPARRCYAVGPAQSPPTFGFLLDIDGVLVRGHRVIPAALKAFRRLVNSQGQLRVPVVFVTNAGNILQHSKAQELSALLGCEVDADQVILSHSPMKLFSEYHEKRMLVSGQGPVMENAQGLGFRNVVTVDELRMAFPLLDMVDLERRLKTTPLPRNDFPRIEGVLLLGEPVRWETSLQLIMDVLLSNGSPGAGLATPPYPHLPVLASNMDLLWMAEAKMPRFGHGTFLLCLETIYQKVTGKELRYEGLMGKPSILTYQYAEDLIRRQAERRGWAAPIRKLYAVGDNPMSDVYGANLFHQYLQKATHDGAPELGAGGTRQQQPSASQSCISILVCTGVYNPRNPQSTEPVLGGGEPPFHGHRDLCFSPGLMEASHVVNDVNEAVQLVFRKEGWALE
Sequence of UniProt Q9BUE6 (Q9BUE6 whole entry, looked up): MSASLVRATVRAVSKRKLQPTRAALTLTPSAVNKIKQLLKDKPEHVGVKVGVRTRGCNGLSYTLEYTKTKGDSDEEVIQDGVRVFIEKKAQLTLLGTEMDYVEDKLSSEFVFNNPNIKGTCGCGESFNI

Target | log2 fold change (vemurafenib) | log2 fold change [1] | log2 fold change (barasertib) | log2 fold change [2] | log2 fold change (volasertib) | log2 fold change [3] | log2 fold change [4] | log2 fold change [5] | log2 fold change (saracatinib) | log2 fold change (sotrastaurin) | log2 fold change (alvocidib) | log2 fold change (Tubastatin A) | log2 fold change [6] | log2 fold change (defactinib) | log2 fold change [7] | log2 fold change (encorafenib) | log2 fold change [8] | log2 fold change (alisertib) | log2 fold change [9] | log2 fold change (gefitinib)
ISCA1 isoform 2 (UniProt Q9BUE6) | 0.007 | -0.059 | 0.028 | 0.042 | 0.03 | -0.051 | 0.425 (active) | -0.21 | 0.028 | 0.021 | 0.103 | 0.023 | 0.037 | 0.092 | 0.071 | -0.034 | -0.003 | -0.286 | 0.075 | -0.025
HDAC3 (UniProt O15379) | 0.035 | 0.026 | -0.038 | -0.023 | -0.003 | 0.001 | 0.023 | 0.052 | -0.04 | -0.006 | 0.005 | -0.039 | 0.013 | -0.023 | 0.069 | 0.008 | -0.057 | 0.02 | -0.015 | 0.014
IMPACT (UniProt Q9P2X3) | 0.158 | -0.117 | -0.014 | -0.095 | 0.053 | 0.133 | 0.003 | -0.122 | 0.001 | 0.058 | 0.002 | -0.04 | -0.006 | 0.013 | -0.05 | 0.063 | -0.083 | -0.024 | -0.044 | 0.167
HAUS7 isoform 2 (UniProt Q99871) | -0.054 | 0.006 | 0.002 | 0.005 | -0.06 | -0.021 | 0.073 | -0.173 | 0.044 | -0.025 | 0.001 | -0.128 | 0.021 | -0.045 | -0.021 | 0.024 | 0.099 | 0.031 | -0.135 | -0.043
ILKAP (UniProt Q9H0C8) | -0.037 | -0.01 | -0.04 | -0.048 | -0.017 | 0.002 | 0.016 | 0 | -0.013 | 0.021 | 0.056 | -0.067 | 0 | 0.03 | -0.028 | -0.002 | 0.017 | 0.067 | -0.006 | 0.005
IRAK1 (UniProt P51617) | 0.086 | -0.033 | -0.01 | -0.089 | -0.134 | 0.041 | -0.135 | 0.043 | -0.016 | -0.029 | -0.104 | -0.038 | 0.314 | 0.086 | 0.121 | 0.812 (active) | 0.062 | -0.01 | 0.096 | 0.022
HDHD5 (UniProt Q9BXW7) | -0.033 | 0.043 | -0.137 | -0.076 | -0.02 | 0.01 | 0 | 0.011 | -0.06 | 0.05 | -0.097 | -0.078 | 0.041 | -0.069 | 0.034 | 0.026 | 0.024 | 0.031 | 0.012 | -0.063
HAUS5 (UniProt O94927) | 0.004 | 0.048 | -0.02 | -0.038 | -0.016 | 0.026 | 0.01 | -0.087 | -0.008 | 0.03 | 0.062 | -0.146 | 0.007 | 0.026 | 0.015 | -0.006 | 0.092 | -0.01 | 0.006 | -0.007
HNRNPL (UniProt P14866) | 0.01 | 0.023 | 0.021 | -0.052 | -0.047 | 0.061 | -0.012 | -0.056 | 0.017 | 0.023 | 0.035 | -0.174 | 0.016 | 0.015 | -0.02 | 0 | 0.073 | -0.026 | -0.007 | -0.019
INTS14 (UniProt Q96SY0) | -0.046 | 0.034 | -0.021 | 0.019 | -0.013 | -0.017 | -0.071 | 0.008 | -0.019 | 0.001 | -0.001 | -0.066 | 0.032 | 0.025 | 0.02 | 0.006 | -0.1 | -0.018 | 0.015 | -0.003
H2AFY (UniProt O75367) | -0.042 | 0.013 | 0.094 | 0.131 | -0.036 | -0.001 | -0.059 | 0.056 | -0.077 | 0.104 | -0.034 | 0.079 | -0.026 | 0.106 | 0.329 (active) | 0.094 | 0.014 | 0.001 | 0 | 0
GRK6 isoform 2 (UniProt P43250) | 0.102 | 0.046 | 0.042 | 0.11 | 0.006 | -0.032 | -0.136 | 0.614 (active) | -0.056 | -0.001 | -0.05 | 0.074 | 0.007 | 0.034 | 0.148 | -0.082 | 0.043 | -0.04 | -0.015 | 0.064
GOLPH3L (UniProt Q9H4A5) | 0.068 | 0.025 | 0.033 | -0.055 | -0.023 | 0.048 | -0.034 | -0.08 | 0.046 | -0.092 | 0.018 | -0.083 | -0.005 | -0.077 | 0.008 | 0.063 | -0.395 (active) | 0.026 | -0.059 | 0.018
GOLGA1 (UniProt Q92805) | 0.081 | 0.086 | 0 | 0.007 | 0.121 | -0.061 | -0.019 | -0.04 | -0.031 | 0.071 | -0.027 | 0.051 | 0.035 | -0.017 | 0.011 | 0.028 | -0.093 | -0.017 | -0.18 | -0.024
HDAC10 (UniProt Q969S8) | 0.142 | -0.093 | 0.009 | -0.052 | -0.056 | -0.117 | -0.026 | 0.02 | -0.052 | -0.069 | 0.033 | 0.49 (active) | -0.075 | -0.135 | -0.014 | 0.091 | 0.08 | 0.047 | -0.006 | 0.165
GNE isoform 2 (UniProt Q9Y223) | 0.024 | 0.027 | 0.03 | -0.107 | -0.095 | 0.039 | 0.008 | -0.053 | -0.003 | -0.029 | 0.028 | -0.12 | 0.016 | -0.011 | -0.024 | -0.008 | 0.176 | 0.041 | 0.026 | -0.014
